Assay results from PubChem BioAssay.
The source made the active and inactive calls.

How the values were obtained:
Albumin (Bos taurus) = Albumin (Bos taurus) (UniProt P02769); assay: bovine serum albumin binders on microarray, profiling panel, artefact control for SMM control protein annotation, biochemical, small-molecule microarray, Alexa647 label, 635/667 nm fluorescence (AID 1118); settings: BSA-A647 binding, fluorescence 635 nm, higher = more signal;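 also: score merges 667 nm emission intensity and signal-to-noise per printed compound spot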
[1] = small-molecule microarray binders of probe aXIP, primary screen, biochemical, NeuroSMM set, 635/667 nm fluorescence (AID 1119); settings: higher = more signal, called active from +8 up or from −8 down;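 also: probe is the protein aXip251-270 applied at 1 µg/mL to compound-printed slides; binding of probe to printed compounds measured as 667 nm fluorescence plus signal to noise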
[2] = small-molecule binders of probe aNOTCH3, primary screen, biochemical, small-molecule microarray, 635/667 nm fluorescence (AID 1120); settings: higher = more signal;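 also: probe is a biotin-tagged antibody raised against NOTCH3 rather than NOTCH3 protein; score merges spot fluorescence near 667 nm with spot signal to noise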
[3] = small-molecule binders of probe aNOTCH2, primary screen, biochemical, small-molecule microarray, 635/667 nm fluorescence (AID 1121); settings: higher = more signal;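 also: score merges feature fluorescence read at 667 nm with its signal to noise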
[4] = biological target: Carbonic anhydrase 2 (Homo sapiens) (UniProt P00918); assay: CAII small-molecule binders, profiling panel, biochemical, small-molecule microarray, Alexa647-labelled CAII (AID 1122); settings: CAII-A647 binding fluorescence, higher = more signal
[5] = COS7 lysate on small-molecule microarray, probe aHis, 635 nm (AID 1123); settings: COS7 cell lysate, fluorescence, higher = more signal;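 also: z-score combines 667nm fluorescence intensity with signal-to-noise per printed compound spot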
[6] = compound binding in COS7 lysate, probe aLAP1, primary screen, cell lysate, small-molecule microarray (AID 1124); settings: probe aLAP1, fluorescence, higher = more signal;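 also: lysate comes from COS7 cells expressing LAP1 and is applied at 0.3 µg/mL; score merges spot fluorescence near 667 nm with signal-to-noise over triplicate slides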
Sam68 (KHDRBS1) = assay: Sam68 small-molecule binders, primary screen, biochemical, small-molecule microarray, 635 nm fluorescence (AID 1125); settings: small-molecule microarray binding, higher = more signal;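 also: score merges 667 nm channel intensity with signal to noise over triplicate slides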
[7] = test system: Chordin-like protein 2 (CHRDL2); assay: CHRDL2 small-molecule binders, primary screen, biochemical, small-molecule microarray, 635 nm fluorescence (AID 1126); settings: small-molecule microarray binding, fluorescence 635 nm; higher = more signal;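 also: printed compound slides probed with Chrdl2 protein at 4 µg/mL for 1 h at 4 C; score merges 667 nm emission intensity with signal to noise over three replicate slides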
[8] = biological target: Concanavalin-A (Canavalia ensiformis) (UniProt P02866); assay: ConA small-molecule binders, primary screen, artefact control for SMM control protein annotation, biochemical, small-molecule microarray, Alexa647 label, 635 nm (AID 1127); settings: ConA-A647 binding fluorescence, higher = more signal;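 also: z combines 667 nm emission intensity with signal-to-noise across three replicate slides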
Chain of Concanavalin-A (Canavalia ensiformis) (P02866 whole entry, looked up): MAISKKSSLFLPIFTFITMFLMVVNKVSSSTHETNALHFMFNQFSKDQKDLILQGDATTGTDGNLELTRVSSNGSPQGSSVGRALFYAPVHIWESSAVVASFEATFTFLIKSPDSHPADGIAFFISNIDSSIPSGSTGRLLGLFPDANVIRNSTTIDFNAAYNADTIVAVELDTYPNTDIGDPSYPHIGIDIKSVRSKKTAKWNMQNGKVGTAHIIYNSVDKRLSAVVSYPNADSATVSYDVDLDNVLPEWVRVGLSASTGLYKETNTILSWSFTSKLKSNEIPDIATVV

Chain of Albumin (Bos taurus) (P02769 whole entry, looked up): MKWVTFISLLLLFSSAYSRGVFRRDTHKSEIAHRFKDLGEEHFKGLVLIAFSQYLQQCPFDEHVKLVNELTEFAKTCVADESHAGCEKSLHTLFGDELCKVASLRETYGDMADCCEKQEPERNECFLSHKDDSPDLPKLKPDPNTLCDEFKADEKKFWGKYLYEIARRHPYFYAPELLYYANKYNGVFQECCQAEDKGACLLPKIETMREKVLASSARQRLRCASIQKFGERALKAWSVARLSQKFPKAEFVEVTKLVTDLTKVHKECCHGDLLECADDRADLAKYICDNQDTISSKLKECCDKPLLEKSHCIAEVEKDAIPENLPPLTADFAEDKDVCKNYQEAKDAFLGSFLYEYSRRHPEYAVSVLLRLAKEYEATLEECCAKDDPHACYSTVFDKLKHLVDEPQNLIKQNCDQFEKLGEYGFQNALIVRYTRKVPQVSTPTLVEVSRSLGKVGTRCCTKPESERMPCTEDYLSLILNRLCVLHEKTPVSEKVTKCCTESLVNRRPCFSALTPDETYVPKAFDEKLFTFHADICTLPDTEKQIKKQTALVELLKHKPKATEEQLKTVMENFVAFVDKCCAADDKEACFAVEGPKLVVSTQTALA

| SMILES | composite z-score (Albumin (Bos taurus)) | composite Z-score [1] | composite z-score [2] | composite z-score [3] | composite z-score [4] | composite z-score [5] | composite z-score [6] | composite z-score (Sam68 (KHDRBS1)) | composite z-score [7] | composite z-score [8] |
| --- | --- | --- | --- | --- | --- | --- | --- | --- | --- | --- |
| CCCCC=C[C@@H](NC(=O)c1ccc(C(=O)OC)cc1)c1ccccc1 | 0.924 | -0.213 (inactive) | 0.313 | -0.171 | 0.235 | 1.81 | 0.327 | 1.15 | -0.14 | 0.887 |
| CCOC(=O)C[C@H]1[C@H](OC(=O)c2ccc(-c3ccccc3)cc2)[C@@H](NC(=O)c2ccc(-c3ccccc3)cc2)c2cc(OCCCO)ccc2N1C(=O)Cc1ccc(OC)cc1 | 0.225 | -0.576 (inactive) | -0.0146 | -0.125 | -0.0968 | 0.589 | -0.002 | -0.316 | -0.15 | 0.363 |
| O=C1C2C=CC(C(O)c3cccs3)N(Nc3ccccc3F)C2C(=O)N1c1ccccc1 (stereo not given) | 0.512 | -0.413 (inactive) | -0.0728 | -0.181 | 0.419 | 1.55 | 0.118 | 0.794 | -0.399 | 0.653 |
| COc1ccc([Si](C)(C)[C@@H]2[C@@H](CC(=O)N3CCC[C@H]3CO)O[C@]3(C(=O)N(C)c4c(Br)cc(C)cc43)[C@H]2C)cc1 | 0.588 | 0.306 (inactive) | 0.0674 | -0.175 | 0.292 | 1.15 | 0.461 | 1.3 | 0.872 | 1.07 |
| CC(C)(C)N1CC=CC23O[C@@H]4C=CCOC(=O)[C@@H]4[C@H]2C(=O)N(CCCCCO)[C@@H]3C1=O (stereo not given in full) | 0.485 | 1.1 (inactive) | -0.406 | -0.229 | 0.82 | 0.121 | 1.25 | -0.87 | -0.612 | -2.63 |
| NC(=O)NCC#Cc1ccc2c(c1)[C@]1(C(=O)N2)[C@H](C(=O)N2CCCCCCC2)[C@H]2C(=O)O[C@H](c3ccccc3)[C@H](c3ccccc3)N2[C@@H]1c1ccc(OCCO)cc1 | -0.946 | -0.397 (inactive) | 1.29 | 0.683 | 0.336 | 1.6 | 0.864 | 1.32 | 1.09 | 0.987 |
| CCCCCCc1nc(CCCc2cc3c(c(CCCCCC)n2)[Si](C(C)C)(C(C)C)OC3)cc2c1[Si](C(C)C)(C(C)C)OC2 | -1.17 | -0.295 (inactive) | -0.0427 | -0.0649 | -0.567 | 0.111 | 0.0313 | -0.641 | 0.21 | -0.569 |
| COCCOC(=O)N1C(=O)[C@@]2(c3cc(C#CCNC(N)=O)ccc31)[C@H](c1ccc(OCCO)cc1)N1[C@H](c3ccccc3)[C@H](c3ccccc3)OC(=O)[C@H]1[C@@H]2C(=O)N1CCc2cc(OC)c(OC)cc2C1 | -1.03 | -0.0505 (inactive) | 0.112 | -0.0349 | 0.22 | 0.592 | 0.127 | 0.498 | 0.756 | 0.878 |
| C[C@]1(C(=O)NCc2ccccc2)c2ccccc2C(=O)N(Cc2ccc(OC(F)(F)F)cc2)[C@H]1c1ccc(CO)cc1 | -0.125 | 0.843 (inactive) | -0.211 | -0.103 | 0.681 | 1.78 | 0.107 | 0.426 | -0.256 | 0.592 |
| [N-]=[N+]=NCc1ccccc1C[C@@]1(C(=O)N2CCOCC2)N=C(c2ccc(OCCCO)cc2)O[C@@H]1c1ccccc1CN=[N+]=[N-] | 0.922 | 0.696 (inactive) | 0.713 | 0.266 | 0.586 | 2.61 | 1.29 | 1.31 | -0.725 | 1.14 |
| Cc1ccc(S[C@]2(C(=O)O)CC(=O)N(C3Cc4ccccc4C3)[C@@H]2c2ccc(CO)cc2I)cc1 | -0.133 | -0.0549 (inactive) | -0.0725 | -0.0799 | 0.675 | 1.1 | 0.672 | -0.0018 | 0.0442 | 0.181 |
| CC(C)C(=C=CC[C@H](O)c1cccc(OCCO)c1)C[C@H](O)COCc1ccccc1 | -0.0081 | 1.64 (inactive) | 0.119 | -0.0562 | 0.235 | 1.22 | -0.125 | 0.166 | -0.101 | 0.0514 |
| [N-]=[N+]=NCc1ccccc1C[C@]1(C(=O)O)N=C(c2ccc(OCCCO)cc2)O[C@H]1c1ccccc1CN=[N+]=[N-] | 0.938 | -0.313 (inactive) | -0.027 | -0.011 | 0.696 | 2.7 | 0.513 | 1.34 | -0.69 | 1.17 |
| O=C1O[C@@H](c2ccccc2)[C@@H](c2ccccc2)N2[C@@H](c3ccc(O)cc3)[C@]3(C(=O)Nc4ccc(C#CC5(O)CCCCCC5)cc43)[C@@H](C(=O)N3CCCCCCC3)[C@H]12 | 0.748 | 6.76 (inactive) | 2.12 | 1.06 | 0.742 | 3.88 | 0.894 | 1.33 | 1.55 | 1.12 |
| N#Cc1ccc(NN2C(C(O)c3cccs3)C=CC3C(=O)N(c4ccccc4)C(=O)C32)cc1 (stereo not given) | 0.536 | 0.388 (inactive) | 0.144 | -0.0136 | 0.817 | 2.28 | 0.672 | 1.01 | -0.0869 | 1.02 |
| COc1ccc(CCN2C(=O)[C@@]3(Cc4ccccc42)c2ccccc2C(=O)N(Cc2ccccc2Cl)[C@H]3c2ccc(CO)cc2)cc1 | -0.091 | -0.0503 (inactive) | -0.125 | -0.137 | 0.855 | -0.247 | 0.296 | -0.383 | -1.06 | -0.199 |
| O=C1N(CCS(=O)(=O)c2ccccc2)c2ccccc2C[C@@]12COC(c1ccc(OCCCO)cc1)=N2 | -0.746 | -0.279 (inactive) | 0.364 | 0.314 | 0.636 | 2.4 | 0.266 | 1.3 | 0.866 | 1.15 |
| [N-]=[N+]=Nc1ccccc1C[C@]1(C(=O)NCCN2CCOCC2)N=C(c2ccc(OCCCO)cc2)O[C@H]1c1ccccc1 | 0.323 | 0.619 (inactive) | 0.194 | -0.0849 | 0.597 | 2.7 | 0.203 | 1.3 | 0.497 | 0.702 |
| COc1ccc(CCNC(=O)[C@@]2(Sc3ccc(C)cc3)CC(=O)N(Cc3ccccc3Cl)[C@@H]2c2ccc(CO)cc2I)cc1 | 0.331 | -0.0194 (inactive) | -0.177 | -0.0814 | 0.76 | 1.71 | 1.18 | 0.361 | 0.0024 | -0.233 |
| CCOC(=O)C[C@H]1[C@H](OC(=O)c2ccccc2-c2ccccc2)[C@@H](NC(=O)c2ccc3ccccc3c2)c2cc(OCCCO)ccc2N1C(=O)c1ccc2ccccc2n1 | 0.43 | -0.666 (inactive) | 0.172 | -0.14 | 0.124 | 0.806 | -0.106 | 0.744 | -0.0077 | 0.406 |
| COc1ccccc1CN1C(=O)c2ccccc2[C@@H](C(=O)NCCN2CCOCC2)[C@@H]1c1ccc(CO)cc1 | 0.305 | -0.275 (inactive) | -0.0824 | -0.0548 | 0.769 | 1.29 | 1.08 | 0.287 | -0.159 | -0.15 |
| COc1ccc(C(=O)Nc2cccc(CN3C(=O)[C@]4(O[C@H](CC(=O)N5CCC[C@H]5CO)[C@@H]([Si](C)(C)c5ccc(OC)cc5)[C@@H]4C)c4ccccc43)c2)cc1 | 0.114 | 0.535 (inactive) | -0.0044 | -0.112 | 0.485 | 1.79 | 0.276 | 1.01 | 0.76 | 1.02 |
| CC1CC/C=C\[C@H]2OC34C=CCN(Cc5ccccc5)C(=O)[C@H]3N(CCCCCO)C(=O)[C@@H]4C2C(=O)O1 (stereo not given in full) | 0.363 | 0.815 (inactive) | -0.213 | -0.19 | 0.871 | -0.351 | 1.4 | -0.883 | -0.0737 | -0.811 |
| CC(C)NC(=O)[C@@]1(Cc2ccccc2I)c2ccccc2C(=O)N(Cc2ccccc2)[C@H]1c1ccc(CO)cc1 | 0.162 | 1.17 (inactive) | 0.204 | -0.0608 | 0.481 | 1.96 | 0.206 | 1.29 | 0.325 | 0.968 |
| O=C1c2ccccc2[C@@]2(Cc3ccccc3N(Cc3ccccc3)C2=O)[C@H](c2ccc(CO)cc2)N1C1CCCCC1 | -0.841 | 0.0066 (inactive) | -0.141 | -0.14 | 0.416 | 1.03 | 0.432 | 0.689 | 0.685 | 1.01 |
| COc1ccc(C#Cc2ccc3c(c2)[C@]2(C(=O)N3)[C@H](c3ccc(O)cc3)N3[C@H](c4ccccc4)[C@H](c4ccccc4)OC(=O)[C@H]3[C@@H]2C(=O)N2CCCCCCC2)cc1 | 0.814 | 5.12 (inactive) | 1.84 | 0.939 | 0.504 | 3.27 | 0.998 | 1.31 | 1.23 | 1.14 |
| O=C1O[C@@H](c2ccccc2)[C@@H](c2ccccc2)N2[C@@H](c3ccc(OCCO)cc3)[C@]3(C(=O)Nc4ccccc43)[C@@H](C(=O)Nc3nc4ccccc4s3)[C@H]12 | 0.915 | 0.755 (inactive) | 0.372 | -0.0028 | 0.593 | 2.45 | 0.262 | 1.3 | 0.477 | 1.11 |
